BAZ2B block – inhibitors of human BAZ2B bromodomain | Q9UIF8 | AlphaScreen BAZ2B-H3K14Ac peptide displacement | Potency, µM (titrated, usually from 114 µM), usual class: inhibitors | hit rate 4.4% among 360,000; further: nearly all actives have a fitted effect of over 60% in size
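Inhibition is scored as reduced AlphaScreen emission. The BAZ2B/b-H3(5-23)K14Ac complex (50 nM each) in PBS pH 7.4, 0.01% Tween-20 meets compound (up to 110 uM) for 30 min at RT before bead addition.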
PLK1 PBD inh – blocks phosphopeptide binding to human PLK1 polo-box domain; P53350; Plk1 PBD binding of FITC phosphopeptide, fluorescence polarization; Potency, µM, hits mostly inhibitors; hit rate 2.8% among 360,000; AID 720504; further: series mostly up to about 57 µM; nearly all actives have a fitted effect of over 65% in size
G9a inh – G9a (human) methyltransferase inhibition | AID 504332 | Potency, µM (highest dose often 102 µM), hits mostly inhibitors | Q96KQ7 | G9a H3K9 monomethylation, AlphaScreen, 2 h | hit rate 8.8% among 350,000; further: nearly all actives have a fitted effect of over 75% in size
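Readings reflect AlphaScreen signal from monomethyl-H3K9 antibody detection. HMT at 20 nM; substrate b-H3K9 500 nM; cofactor SAM 20 uM; 2 h RT reaction; compounds tested as titrations in qHTS with 15 min preincubation.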
HP1b binding inh – HP1-beta chromodomain-methylated histone interaction inhibition | Potency, µM (titrated, usually from 114 µM), actives largely listed as inhibitors | P83916 | hit rate 0.56% among 390,000 | AlphaScreen HP1-beta / biotin-H3K9me3 peptide binding | AID 540317; further: nearly all actives have a fitted effect of over 70% in size
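HP1-beta protein (50 nM final) preincubated 30 min at room temperature with biotinylated H3(1-18)K9me3 peptide (50 nM) in PBS pH 7.4, 0.01% Tween-20, then compound added for 30 min. AlphaScreen streptavidin donor/nickel chelate acceptor beads (10 ug/mL final), 30 min dark, luminescence read.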
JMJD2A Tudor inh – blocks the human JMJD2A Tudor domain | O75164 | Potency, µM (highest dose often 114 µM), usual class: inhibitors | hit rate 4.4% among 390,000 | AlphaScreen JMJD2A-Tudor / H3K4me3 peptide binding | AID 504339; further: nearly all actives have a fitted effect of over 50% in size
VDR inh – blocks the human vitamin D receptor; P11473; hit rate 0.93% among 400,000; AID 504847; Potency, µM, most hits filed as inhibitors; VDR-SRC2-3 peptide fluorescence polarization, 2 h
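Compounds are added to VDR with labelled SRC2-3 coactivator peptide and held 2 h at room temperature. Inhibition of the VDR–peptide interaction is then read as a change in fluorescence polarization.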
Numbers stand for hits; i = inactive; ? = inconclusive; nt = no result shown; [ ] = dose if it differs, or a comment. The list is not random: actives were taken first. Their share in the collection is about 11%. The call rests on the fitted dose curve; in most records, active means well fitted curve in the direction sought with a large enough effect; inconclusive means small, poorly fitted or top-dose-only effect, or another doubt; inactive means no such curve, though single readings can be large; an effect the other way counts as inactive or inconclusive.

SMILES | BAZ2B block | PLK1 PBD inh | G9a inh | HP1b binding inh | JMJD2A Tudor inh | VDR inh
COc1ccc(-c2noc3c2-c2nc(C(C)C)sc2CC3)cc1 | nt | ? | nt | i | i | i
COc1ccc(-c2cc(=O)oc3cc(OCC(=O)Nc4ccccn4)ccc23)cc1 | i | 3µM | i | i | 18µM | ?
COc1ccc(OC)c(NC(=O)N2CC3CCCN3c3ccccc32)c1 (stereo not drawn) | 20µM | nt | 17.8µM | ? | 39.8µM | i
COc1ccc(OCC(=O)OCC(=O)NC2CC2)cc1 | i | i | i[12.7 µM] | i | i | i
CCN(CC)S(=O)(=O)c1ccc(C)c(NC(=S)N2CCN(C/C=C/c3ccccc3)CC2)c1 | ? | i | 35µM | i | i | ?
COc1ccccc1N1CCN(C(=O)c2sc3nc(C)nc(N4CCN(c5ccccn5)CC4)c3c2C)CC1 | ? | i | 25.1µM | i | ? | i
COc1ccc(Cn2nnnc2C(c2cc(OC)ccc2OC)N2CCC(C(N)=O)CC2)cc1 (stereo not drawn) | i | i | i | i | i | i
COc1ccccc1S(=O)Cc1ccc(C(=O)NC2CCCC2)o1 (stereo not drawn) | i | i | 28µM | i | i | i
O=C(NCCc1ccccc1)c1ccc2c(c1)N(Cc1ccc(F)cc1Cl)C(=O)CS2 | i | nt | i | i | i | i
Cc1ccccc1OCC(=O)Nc1nnc(S(=O)(=O)N(C)c2ccccc2)s1 | ? | nt | ? | i | i | i
CCOc1ccc(NC(=O)CN(C)C(=O)CN2C(=O)NC3(CCCC3)C2=O)cc1OCC | i | i | 56µM | i | i | i
NS(=O)(=O)c1ccc(CCNCC(=O)NCc2ccccc2Cl)cc1 | 50.1µM | i | i | i | 28.2µM | i
CCOC(=O)C1=C(C)OC(N)=C(C#N)C1c1c(C)nn(-c2ccccc2)c1Cl (stereo not drawn) | i | i | ? | i | ? | 71µM
COC(=O)CCSCc1cn2cc(Cl)ccc2n1 | i | i | 39.8µM | i | i | i
Cc1ccc(C2=NS(=O)(=O)N(C)C(C(=O)NCc3ccccc3)=C2)cc1 | i | i | i | i | i | i
NC(=Nc1ccc(Cl)cc1)c1ccccc1 | i | i | i | i | i | i
CCOc1ccc(CNC(=O)c2ccc(CSc3nc4ccncc4n3Cc3ccc(F)cc3)cc2)cc1 | i | nt | i | i | i | i
Cc1nn(CC(=O)c2cccc(Cl)c2)c(C)c1[N+](=O)[O-] | i | i | i | i | i | i
Nc1cc2nc3ccccc3oc-2cc1=O | 45µM | i | nt | i | ? | ?
CN(C)c1cccc(C(=O)N2CCCC(CCC(=O)N3CCN(c4ccccn4)CC3)C2)c1 (stereo not drawn) | i | i | i | i | i | i
CCc1ccccc1N1C(=O)N(Cc2cccc(Cl)c2)c2ccccc2S1(=O)=O | i | nt | i | i | i | i
Cc1nnc(NC(=O)c2nc(SCc3ccccc3F)ncc2Cl)s1 | i | nt | i | i | i | i
O=C(NNS(=O)(=O)c1ccccc1[N+](=O)[O-])c1cc2ccccc2cc1O | ? | i | 1.6µM | i | i | i
Cc1ccc2c(c1)c1c(n2CC(O)Cn2c(C)nc3ccccc32)CCCC1 (stereo not drawn) | i | i | i | i | ? | i
O=S(=O)(Nc1ccc(-c2ccc3nncn3n2)cc1)c1cc(F)ccc1F | i | i | i | i | i | i
SMILES | BAZ2B block | PLK1 PBD inh | G9a inh | HP1b binding inh | JMJD2A Tudor inh | VDR inh
O=C(NCc1cccnc1)c1cnc2n(c1=O)CCS2 | i | i | i | i | i | i
COCCCn1c(=O)c2ccccc2c2ccccc2c1=O | i | i | i | i | i | i
Cc1c(Br)cc(F)c([S+](=O)([O-])N2CCN([S+](=O)([O-])c3ccc4c(c3)OCCO4)CC2)c1F | nt | nt | nt | nt | i | nt
O=C1CC2(CCCC2)CC(=O)N1CCCCNCC1COc2ccccc2O1 (stereo not drawn) | nt | nt | i | nt | nt | i
COc1cc(OC)c(NC(=O)Nc2cc(C)on2)cc1Cl | nt | nt | nt | nt | nt | i
CCc1cc(SC#N)cc(CC)c1NC(=O)CCl | i | ? | 50.1µM | i | i | ?
CCn1c(CNC(=O)COc2ccc(C(C)C)cc2)nnc1SCC(=O)Nc1ccc(F)cc1 | i | i | i[12.7 µM] | i | i | i
Cc1cccc(OCC(=O)Nc2ccccc2N2CCCCC2)c1 | i | i | i | i | i | i
COc1cc2oc(=O)c3c4c(cc5ccc(c1CCN(C)C)c2c53)OCO4 | nt | nt | nt | nt | nt | 40µM
Cc1cccnc1C(NC(=O)C1CCN(Cc2ccc(Oc3ccccc3)cc2)CC1)c1ccccc1 (stereo not drawn) | nt | i | nt | nt | nt | nt
O=c1[nH]c2cc3c(cc2cc1CN(Cc1cccnc1)C(=S)NCc1ccco1)OCCO3 | i | i | 39.8µM | i | i | i
CC(C)c1ccc(NC2CCCN(C(=O)c3ccnc(Cl)c3)C2)cc1 (stereo not drawn) | ? | i | 25µM | i | i | i
COC(=O)[C@]1(C)N[C@H](CN(C)S(=O)(=O)c2ccc(C)cc2)[C@@H]2C(=O)N(C)C(=O)[C@@H]21 | nt | i | nt | i | 79.4µM | i
CCN(c1ccccc1)S(=O)(=O)c1cc2c3c(c1)C(C)C(=O)N3CCC2 (stereo not drawn) | i | i | i | i | i | i
Clc1nc(NC2CCCCC2)c2cn[nH]c2n1 | nt | i | nt | i | i | i
Cc1nc2ccc(C(=O)N3CCN(c4ccccc4)CC3)cn2c1N(C)C(=O)CCc1ccccc1 | nt | i | nt | nt | nt | nt
Cc1cccc(N2CCN(C(=O)C3CCN(C(=O)c4cc5sccc5n4C)CC3)CC2C)c1 (stereo not drawn) | 35µM | nt | i | i | ? | i
COc1cc(OC)c(NC(=O)c2nn(C)c3c2COc2ccccc2-3)cc1Cl | i | nt | 2.2µM | i | i | i
CCn1c(C)nc2cc(N)ccc21 | ? | i | nt | i | i | i
Cc1ccc(C(=O)Nc2nc(-c3ccccn3)cs2)cc1S(=O)(=O)N1CCOCC1 | 25µM | 7.5µM | ? | i | i | 79µM
Cc1ccc(CN2CCC[C@]3(N[C@H](c4ccc(C(F)(F)F)cc4)[C@@H]4C(=O)N(Cc5ccccc5)C(=O)[C@@H]43)C2=O)cc1 | nt | i | nt | nt | nt | nt
O=c1[nH][nH]c(C(F)(F)F)c1/C=N/N1CCOCC1 | i | i | 39.8µM | i | i | i
C=C1c2cccc(O)c2C(O)=C2C(=O)[C@]3(O)C(O)=C(C(N)=O)C(=O)C(N(C)C)C3C(O)C12 (stereo partly drawn) | nt | nt | ? | nt | nt | 35µM
